This is an account of results in article PMC4552634, “A New Set of Chemical Starting Points with Plasmodium falciparum Transmission-Blocking Potential for Antimalarial Drug Discovery” (PLoS ONE, 2015).

The campaign covered roughly 13,000 compounds. About 3,200 (25%) showed an effect of 50% or more. Some of the results follow.

In the assay the test system is P. falciparum stage V gametocytes. Also noted: BacTiter-Glo ATP luminescence viability of purified stage V gametocytes in 384-well plates, per cent inhibition versus DMSO. The settings on record: 48 h, 5 µM; inhibitor.
Regarding `Cc1cc(C2CCN(CCCCNC(=O)c3ccc(-c4ccc(C(F)(F)F)cc4)cc3)CC2)c(C)cc1OCC#N` [TCMDC-138799], the % Inhibition (commonly the relative decrease from the control value, in per cent) is 37.57%.
The result for `CCN(CCO)CCCC(C)Nc1ccnc2cc(Cl)ccc12` (centres unmarked) [TCMDC-123987] reads 30.66%; that for `Cc1ccccc1CN1CCCN(Cc2ccc(C(=O)Nc3ccc(Cl)cc3)cc2)CC1` [TCMDC-136402], -5.846%; that for `OC(CNCCc1ccccc1)Cn1c2ccc(Cl)cc2c2cc(Cl)ccc21` (centres unmarked) [TCMDC-124135], 17.2%.
The result for `CN(C)CCC1CCN(CCS(=O)(=O)c2cccc(Nc3ccc(-c4ccsc4)cn3)c2)CC1` [TCMDC-134377] reads 15.01%.
Take `Cc1cc(N[C@@H](Cc2ccccc2)C(=O)NC2CCCC2)nc(Nc2ccccc2)n1` [TCMDC-134856]: the “% Inhibition” value is reported as 16.45%.
For `Cc1cc(C(=O)Nc2nc(-c3ccccn3)nc3ccsc23)no1` [TCMDC-135243], the “% Inhibition” value amounted to 58.63%.
The result for `CCN(CC)CCCN(Cc1ccc(-c2ccc(C(F)(F)F)cc2)cc1)C(=O)Cn1c(SCc2cccc(F)c2F)cc(=O)c2ccccc21` [TCMDC-141175] reads 139.9%; that for `O=C(Nc1ccc(Oc2ccccc2)cc1)N1CCC(CN2CCC(c3c[nH]c4ccccc34)CC2)CC1` [TCMDC-140194], 35.38%.
The result for `Cc1[nH]c(C)c(-c2ccc(OCc3ccc(F)cc3)cc2)c(=O)c1Br` [TCMDC-138928] reads 4.156%; that for `Cc1ccc2nc(-c3cc(-c4ccc(OCc5ccccc5)cc4)cnc3N)[nH]c2c1` [TCMDC-135839], -50.65%.
Regarding `Cc1ccc(C(=O)NCC2CCN(c3ccc(C(F)(F)F)cc3NC(=O)c3ccco3)CC2)cn1` [TCMDC-134179], the “% Inhibition” value is 52.48%.
In the case of `O=C(c1cc2cccc([N+](=O)[O-])c2[nH]1)N1CCC(CCN2CCC(c3c[nH]c4ccccc34)CC2)CC1` [TCMDC-139880], the “% Inhibition” value was 92.61%.
For `COc1ccc2ncc(F)c(CCN3CC[C@@H](CNCc4ccc5c(c4C)OCCO5)C3)c2n1` [TCMDC-136057], the “% Inhibition” value came to 40.7%.
The result for `O=[N+]([O-])c1cccc(Nc2nccc(-c3cnn4ncccc34)n2)c1` [TCMDC-138697] reads -28.72%.
The result for `O=C(NCCCCN1CCC(c2ccc(OC(F)(F)F)cc2)CC1)c1ccc(NC(=O)c2ccc(Cl)cc2)cc1` [TCMDC-138327] reads 35.48%; that for `Cc1c(CC(=O)NCCC2CCN(CCCCCNC(=O)/C=C/c3ccc(Cl)c(Cl)c3)CC2)sc2ccc(Cl)cc12` [TCMDC-140008], 19.89%.
